RORgamma inh: qHTS for inhibitors of ROR gamma transcriptional activity; Nuclear receptor ROR-gamma (Mus musculus), P51450; Drosophila S2 Gal4-RORgamma UAS-luciferase reporter, 20 h; Potency, µM (doses to about 53.6 µM), actives largely listed as inhibitors; actives 5.4% (n = 310,000); AID 2551, 2010; further: nearly all actives have a fitted effect of over 60% in size
Target sequence (P51450 whole entry, looked up, the tested form may be a part): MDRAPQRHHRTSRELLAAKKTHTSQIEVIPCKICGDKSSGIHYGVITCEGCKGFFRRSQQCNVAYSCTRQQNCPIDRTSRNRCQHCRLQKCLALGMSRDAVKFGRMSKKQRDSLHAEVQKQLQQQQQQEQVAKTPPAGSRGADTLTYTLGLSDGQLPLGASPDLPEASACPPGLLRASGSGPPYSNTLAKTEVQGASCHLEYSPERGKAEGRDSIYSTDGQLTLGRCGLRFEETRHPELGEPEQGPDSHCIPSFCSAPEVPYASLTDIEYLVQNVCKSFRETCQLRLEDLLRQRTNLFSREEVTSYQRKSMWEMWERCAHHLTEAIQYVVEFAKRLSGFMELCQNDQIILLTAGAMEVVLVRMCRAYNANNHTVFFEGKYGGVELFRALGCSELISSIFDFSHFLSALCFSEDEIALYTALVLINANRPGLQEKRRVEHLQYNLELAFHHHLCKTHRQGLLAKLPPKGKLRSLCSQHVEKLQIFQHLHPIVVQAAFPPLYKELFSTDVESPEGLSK
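Schneider cells (Drosophila), stable Gal4 DBD–ROR gamma + UAS-luc; 1 hr cmpd preincubation; Cu2+ induction 700 uM final; 20 hr ambient; luminescence.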
BRCA1 expr up: qHTS Assay to Identify Small Molecule Activators of BRCA1 Expression. MCF7-BRCA1-FFLuc reporter, luminescence, 48 h; response scale: scaled: vehicle 0%, 10 µM genistein 100%. Potency, µM (doses to about 46.1 µM), usual class: activators. actives 1.1% (n = 380,000). AID 624202, 2012; further: nearly all actives have a fitted effect of over 80% in size
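First, MCF7-BRCA1-FFLuc cells (2000/well) attach for 2 h; next, compounds are pin-added and incubated 48 h at 37 °C; finally, luciferase reagent is added and luminescence read after 15 min.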
p53 reactivator: qHTS assay for re-activators of p53 using a Luc reporter | H1299 p53-A138V BP100-luciferase reporter, luminescence, 24 h | Potency, µM (titrated, usually from 92.2 µM), hits mostly activators | actives 0.063% (n = 320,000) | AID 504706, 2011; further: nearly all actives have a fitted effect of over 45% in size
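H1299 (p53-null), stable ts p53-A138V + BP100-Luc; 1000 cells/well, Opti-MEM/10% FBS; cpd 4 pt, 1:5; 24 h, 37 deg C, 5% CO2; detection reagent 10 min RT; luminescence.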
ELG1 repair inh: qHTS screen for small molecules that inhibit ELG1-dependent DNA repair in human embryonic kidney (HEK293T) cells expressing luciferase-tagged ELG1; Potency, µM (top dose mostly 46.1 µM), actives largely listed as inhibitors; HEK293T ELG1-luciferase reporter, luminescence, 16 h; DNA damage induced by 5-fluorouridine; actives 2.3% (n = 330,000); AID 504467, 2011; further: nearly all actives have a fitted effect of over 55% in size
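5-Fluorouridine DNA damage + compound/DMSO, 2,000 cells/well, 16 h, 37 °C/5% CO2. ONE-Glo, 30 min RT, luminescence. Readout = decrease in reporter signal.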
Giardia kill: Small Molecules that selectively kill Giardia lamblia: qHTS; actives 0.15% (n = 340,000); Giardia lamblia trophozoite viability; AID 540267, 2011; activity change, % at 7.66 µM, hits read low; in the data active means activity change below about -80%; inconclusive means between about -30% and that limit;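 further: parasites exposed to compound for two days anaerobically before the ATP read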
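Viability, read as ATP luminescence: trophozoites at 100 cells/well, compound added, 48 hrs anaerobic at 37 deg C, then 15-30 min room-temperature development before reading.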
Gal4-VP16 FLuc: VP16 counterscreen qHTS for inhibitors of ROR gamma transcriptional activity; Potency, µM (highest dose often 53.6 µM), most hits filed as inhibitors; actives 3.5% (n = 310,000); AID 2546, 2010; Drosophila S2 Gal4-VP16 UAS-luciferase, luminescence, 20 h;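 further: Gal4-VP16 expression switched on by copper sulfate through the metallothionein promoter; nearly all actives have a fitted effect of over 50% in size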
Of the large screens only hits and unclear results are named; the others gave an inactive call. An excerpt weighted towards active compounds, which were near 7.6% of everything screened. Unless noted, the call rests on the fitted dose curve; in most records, active means well fitted curve in the direction sought with a large enough effect; inconclusive means small, poorly fitted or top-dose-only effect, or another doubt; inactive means no such curve, though single readings can be large; an effect the other way counts as inactive or inconclusive.

Cn1c(=O)c(C(=O)NNC(=O)c2ccccc2Cl)c(O)c2ccccc21	RORgamma inh 11µM, Gal4-VP16 FLuc inconclusive
CC(C)(C)c1ccc(Oc2ccc(NC(=O)c3cccs3)cn2)cc1	RORgamma inh inconclusive, ELG1 repair inh 6.51µM, Gal4-VP16 FLuc inconclusive
CCn1c(=NC(=O)CSC(C)=O)sc2cc(OC)ccc21	RORgamma inh 10µM, Gal4-VP16 FLuc inconclusive
O=C(Cc1ccccc1)NCCC1=CCCCC1	ELG1 repair inh inconclusive
CC(=O)N1C(=O)NC2=C(C(=O)CCC2)C1c1cccc([N+](=O)[O-])c1 (configuration not stated)	none
COc1cccc(-c2cnc(C(O)c3ccc(C(C)(C)C)cc3)[nH]2)c1 (configuration not stated)	none (no result: RORgamma inh, p53 reactivator, ELG1 repair inh, Giardia kill, Gal4-VP16 FLuc)
CC(C)(C)OC(=O)NCCCCCNC(=O)c1[nH]cnc1C(=O)N[C@@H](CCCCNC(=O)OC(C)(C)C)C(=O)OC(C)(C)C	RORgamma inh inconclusive, ELG1 repair inh inconclusive, Gal4-VP16 FLuc inconclusive
O=C(COC(=O)c1c2c(nc3ccccc13)/C(=C\c1cccs1)CCC2)Nc1ccccc1	RORgamma inh inconclusive, ELG1 repair inh 15µM, Gal4-VP16 FLuc inconclusive
N#C/C(=C\c1ccccc1)C(=O)N(c1ccccn1)C1CCCCC1	RORgamma inh 2.8µM, Gal4-VP16 FLuc inconclusive
CS(=O)(=O)N1CCN(C(=O)c2cc(-c3cccs3)nc3ccccc23)CC1	ELG1 repair inh 16µM
Cc1ccc2ccc(C(Nc3cccc(C(F)(F)F)c3)c3cccnc3)c(O)c2n1 (configuration not stated)	RORgamma inh 7.1µM, Gal4-VP16 FLuc inconclusive
S=C(NCC1CCCO1)Nc1ccc(Cl)cc1 (configuration not stated)	RORgamma inh 10µM, ELG1 repair inh inconclusive, Gal4-VP16 FLuc inconclusive
CN(Cc1nc2ccccc2c(=O)[nH]1)c1ccccc1	none
O=C(NCc1ccc2c(c1)OCO2)Nc1ccc(F)cc1	BRCA1 expr up 10µM, ELG1 repair inh inconclusive
CCCc1cc2c(=O)c(-c3ccc4c(c3)OCCO4)c(C)oc2cc1OS(C)(=O)=O	ELG1 repair inh 13µM
CC1(C)CC2CC(C)(CN2S(=O)(=O)c2ccc(C(=O)Nc3cccc(S(=O)(=O)N4CCOCC4)c3)cc2)C1 (configuration not stated)	RORgamma inh inconclusive, ELG1 repair inh inconclusive, Gal4-VP16 FLuc 0.501µM
CNc1nc(N)c(C(=O)C23CC4CC(CC(C4)C2)C3)s1	none
CC(C)(C)C(=O)Nc1sc2c(c1C#N)CCC2	none
Cc1cc(C(=O)N/N=C/c2ccc(C)s2)n[nH]1	BRCA1 expr up 7.1µM, p53 reactivator inconclusive, ELG1 repair inh inconclusive
Cc1cccc(NC(=S)NNC(=S)NC2CCCCC2)c1C	RORgamma inh 12.6µM, Gal4-VP16 FLuc inconclusive
Cc1ccc(CC(=O)Nc2ccc(S(=O)(=O)N3CCOCC3)cc2)cc1	none
O=C(N/N=C/c1ccc2c(c1)OCO2)c1ccc2c(c1)OCO2	BRCA1 expr up 8.9µM, ELG1 repair inh inconclusive
CC1CC(C)CN(C(=O)CCC(=O)Nc2nnc(C(C)C)s2)C1 (configuration not stated)	none
COc1cc(/C(C)=N/NC(=O)CSc2nnc(C)s2)ccc1O	ELG1 repair inh inconclusive
CCOC(=O)c1cc(-c2ccc(OC)cc2)n[nH]1	BRCA1 expr up 11µM, p53 reactivator inconclusive, ELG1 repair inh inconclusive
CCCCn1c(N)c(N(Cc2ccccc2OC)C(=O)COc2ccc(C)cc2)c(=O)[nH]c1=O	none (no result: RORgamma inh, Gal4-VP16 FLuc)
COc1cc(C(=S)N2CCN(c3ccccc3Cl)CC2)cc(O)c1O	RORgamma inh inconclusive
COc1ccc(NC(=S)Nc2ccccc2SC)c(OC)c1	RORgamma inh 11µM, Gal4-VP16 FLuc inconclusive
CC(=O)NC(=S)Nc1sc2c(c1C#N)CCCCC2	RORgamma inh 11.2µM, BRCA1 expr up inconclusive, p53 reactivator inconclusive, ELG1 repair inh inconclusive, Gal4-VP16 FLuc 8.91µM
COc1ccccc1NC(=S)NCC1CCCCC1	RORgamma inh 4.47µM, Gal4-VP16 FLuc 12.6µM
CC(=O)Nc1ccn(C2OC(C(COC(C)=O)NC(=O)C(C)NC(=O)OC(C)(C)C)C(OC(C)=O)C2OC(C)=O)c(=O)n1 (configuration not stated)	Giardia kill inconclusive (no result: BRCA1 expr up, p53 reactivator, ELG1 repair inh)
CCCn1c(N)c(C(=O)CSc2nnc(Cc3ccccc3)o2)c(=O)n(C)c1=O	RORgamma inh inconclusive, ELG1 repair inh 5.8µM, Gal4-VP16 FLuc inconclusive
O=C(CSc1nnc(-c2cccc(Br)c2)o1)N1CCNC1=O	BRCA1 expr up 10µM, ELG1 repair inh inconclusive (no result: RORgamma inh, Gal4-VP16 FLuc)
Cn1c(=O)c(C(=O)NNC(=O)c2ccccc2Br)c(O)c2ccccc21	RORgamma inh 20µM, Gal4-VP16 FLuc inconclusive
CCCCOc1ccc(C(=O)Nc2cccc(C)n2)cc1	RORgamma inh inconclusive, BRCA1 expr up 2.8µM, p53 reactivator inconclusive, ELG1 repair inh inconclusive, Gal4-VP16 FLuc inconclusive
CCN(CC(=O)NCCc1ccc(F)cc1)Cc1nc2ccccc2c(=O)[nH]1	RORgamma inh 7.9µM, Gal4-VP16 FLuc inconclusive
CC12CCC(C(=O)Nc3ncc([N+](=O)[O-])s3)(OC1=O)C2(C)C (configuration not stated)	Giardia kill -86
CCCCC(=O)NC(=S)Nc1cc(C(=O)O)ccc1OC	none
O=C(NC(=S)N1CCN(Cc2ccccc2)CC1)c1ccco1	RORgamma inh 0.891µM, Gal4-VP16 FLuc 3.55µM
O=C(N/N=C/c1ccc(OC(=O)c2ccc(Br)cc2)cc1)c1ccncc1	none
Cn1c(N2CCOCC2)c(/C=N/O)c2ccccc21	none
CCOC(=O)c1[nH]c2ccccc2c1N=CN(C)C	none (no result: RORgamma inh, p53 reactivator, ELG1 repair inh, Gal4-VP16 FLuc)
Cc1nn(C)c(C)c1/C=N/NC(=O)CCn1nc(C)c([N+](=O)[O-])c1C	Gal4-VP16 FLuc 3.55µM
Cn1c(SCc2ccccc2)nnc1-c1ccc2nonc2c1	ELG1 repair inh inconclusive
CCN(CC(=O)NC(=O)NC1CCCCC1)Cc1ccccc1	none (no result: RORgamma inh, Gal4-VP16 FLuc)
CCOCc1nnc(NC(=O)c2cc(C(=O)OC)cc([N+](=O)[O-])c2)s1	none
Cc1ccc2nc(-c3ccccn3)c(NC3CCCC3)n2c1	ELG1 repair inh inconclusive
Cc1cc(Oc2ccc(Cl)cc2)nc(-c2ccccn2)n1	RORgamma inh 0.63µM, ELG1 repair inh inconclusive, Gal4-VP16 FLuc 5.6µM
Cc1ccnc(N2C(=O)c3cccc4c([N+](=O)[O-])ccc(c34)C2=O)c1	RORgamma inh 6.3µM
CCC(C(=O)O)C1OC(C(C)C(O)C(C)C(=O)C(CC)C2OC3(C=CC(O)C4(CCC(C)(C5CCC(O)(CC)C(C)O5)O4)O3)C(C)CC2C)C(C)CC1C (configuration not stated)	RORgamma inh 0.891µM, Gal4-VP16 FLuc 0.447µM (no result: BRCA1 expr up, p53 reactivator, ELG1 repair inh, Giardia kill)
Cc1cccc(C)c1OCC(=O)Nc1ccncc1	none (no result: p53 reactivator)

Screening results deposited in PubChem BioAssay by National Center for Advancing Translational Sciences (NCATS).
